Here are results for 40 compounds from PubChem BioAssay (Tox21).

Inconclusive results are not listed. Where a call stands in place of a potency, no number is given. Values without a mark were called inactive. Active and inactive are the calls of the source. Calls follow the shape of the full dose curve.
Potency is read from the fitted curve at half-maximal effect.

The test deals with Muscarinic acetylcholine receptor M1 (Homo sapiens) (UniProt P11229). Kind of test: Cholinergic receptor muscarinic 1 (CHRM1) small molecule antagonists, cell-based qHTS assay (AID 1963588). Also: nearly all actives have a fitted effect of over 40% in size. Particulars: CHRM1-CHO antagonist mode, calcium flux fluorescence; series mostly up to 61.5 µM. From the text: National Center for Advancing Translational Sciences [NCATS]
Chain of Muscarinic acetylcholine receptor M1 (Homo sapiens) (P11229 whole entry, looked up): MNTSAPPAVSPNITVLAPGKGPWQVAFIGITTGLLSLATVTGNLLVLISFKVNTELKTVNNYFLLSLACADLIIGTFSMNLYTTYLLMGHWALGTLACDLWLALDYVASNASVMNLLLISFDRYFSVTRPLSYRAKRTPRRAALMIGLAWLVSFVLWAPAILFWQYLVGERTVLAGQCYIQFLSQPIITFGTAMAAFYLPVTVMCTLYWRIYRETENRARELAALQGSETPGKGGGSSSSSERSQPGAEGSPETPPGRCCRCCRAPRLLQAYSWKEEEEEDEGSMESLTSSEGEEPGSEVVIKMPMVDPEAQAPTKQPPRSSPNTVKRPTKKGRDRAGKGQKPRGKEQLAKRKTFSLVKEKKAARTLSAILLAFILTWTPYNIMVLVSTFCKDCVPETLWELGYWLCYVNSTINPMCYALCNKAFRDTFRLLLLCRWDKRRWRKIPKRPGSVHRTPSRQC
Division of Preclinical Innovation [DPI]
U.S. Environmental Protection Agency [EPA]
National Institutes of Environmental Health Sciences [NIEHS]
National Toxicology Program [NTP]
U.S. Food and Drug Administration [FDA]
The CHRM1 is a muscarinic receptor. This receptor plays a crucial role in learning and memory processes and has long been identified as a promising therapeutic target for the improvement of cognitive decline in Alzheimer's disease (AD). The CHRM1-CHO cell line stably expressing human muscarinic acetylcholine receptor M1 (CHRM1) can be used for screening agonists and antagonists of interactions between CHRM1 and its ligands. The CHRM1-CHO Calcium Flux Assay is a homogeneous fluorescence-based assay for detecting the intracellular calcium level using FDSS kinetic plate reader system.
Tox21 Assay Protocol Summary:
CHRM1-CHO cells were dispensed at 1000 cells/3uL/well in 1536-well black-clear bottom plates using a Multidrop Dispenser. After the assay plates were incubated at a 37 C/5% CO2 incubator for 18 h, 3 uL of Dye Loading Buffer was transferred to the assay plate by a Flying Reagent Dispenser. The assay plates were incubated at 37 C for 1h. For antagonist mode, 23 nL of compounds dissolved in DMSO, positive controls or DMSO only was transferred to the assay plate by a pin tool. After 5 min incubation at room temperature, 1.5 uL of acetylcholine at 50nM was added to each well. The fluorescence intensity in the plates was measured using FDSS 7000EX kinetic plate reader for 3 min at 1 sec intervals. Each test compound was measured at 15 concentrations in three independent runs.
On the technique in general: qHTS replaces the single test concentration by a dilution series.
In the case of `O=C(Oc1ccccc1)c1ccc2ccccc2c1O`, the Potency result was “inactive”.
For the compound `CCCCC(CC)COC(=O)COc1cc(Cl)c(Cl)cc1Cl` (stereo not given), the Potency entry was “inactive”.
On the same count and under the same terms, the entry for `Oc1cc(Cl)cc(Cl)c1Cl` is “inactive”; for `CC(C(O)c1ccccc1)N(C)CCOC(c1ccccc1)c1ccccc1` (stereo not given) it is 1.16 µM (active); for `CC[C@@H]([C@H](C)O)n1ncn(-c2ccc(N3CCN(c4ccc(OC[C@@H]5CO[C@@](Cn6cncn6)(c6ccc(F)cc6F)C5)cc4)CC3)cc2)c1=O` it is “inactive”.
For `NC(Cc1c[nH]c2ccccc12)C(=O)O` (stereo not given), the Potency result was “inactive”.
Still for that read-out and setting: then `CC1(C)O[C@@H]2C[C@H]3[C@@H]4CCC5=CC(=O)C=C[C@]5(C)[C@H]4[C@@H](O)C[C@]3(C)[C@]2(C(=O)CO)O1`, with “inactive”; and `CCN(CC)CCOc1ccc2c(c1)C(=O)c1cc(OCCN(CC)CC)ccc1-2`, with “inactive”; and `CCCCC/C(=C\c1ccccc1)CO`, with “inactive”.
As to `CCCCN1C(=O)c2ccccc2C1=O`, the Potency entry was “inactive”.
The same measure, in the same setting: the entry for `CCCC(=O)OCCc1ccccc1` is “inactive”.
Same read-out and setting: then `O=C1CCCCCCCCCCCCCCO1`, with “inactive”; and `COc1cc(C)nc(-n2nc(C)cc2OC)n1`, with “inactive”; and `O=[N+]([O-])c1cc(N(CCO)CCO)ccc1NCCO`, with “inactive”.
Turning to `CCCCCOC(=O)CCCCC`, the Potency result is “inactive”.
Same read-out and setting: then `CCc1ccc2c(c1)C(=O)c1ccccc1C2=O`, with “inactive”.
Regarding `C=C(C)C(=O)OCCCCCCCCCCCCCCCCCC`, the activity, negative = inhibition is -12.8% [at 12.6 µM].
With `CCC(=O)C1CC(C(C)C)CC=C1C` (stereo not given), the Potency entry was “inactive”.
The same measure, in the same setting: the entry for `CNC1CCCN(c2c(F)cc3c(=O)c(C(=O)O)cn(C4CC4)c3c2OC)C1` (stereo not given) is “inactive”; for `O=c1[nH]nc(-c2ccc([N+](=O)[O-])o2)o1` it is “inactive”.
Take `CCc1cccc2c(CCO)c[nH]c12`: the Potency entry was “inactive”.
The same measure, in the same setting: the entry for `CCSCC` is “inactive”.
For `O=C(Nc1ccccc1)OCC(CN1CCCCC1)OC(=O)Nc1ccccc1` (stereo not given), the Potency entry was “inactive”.
Still for that read-out and setting: the entry for `CCn1ccc(NS(=O)(=O)c2ccc(N)cc2)nc1=O` is “inactive”.
Regarding `CCCCCCCOC(=O)c1ccc(O)cc1`, the Potency result was “inactive”.
On the same count and under the same terms, then `NNc1nc(-c2ccc(N)cc2)cs1`, with “inactive”; and `CC1(C)CC(O)CC(C)(C)N1[O]`, with “inactive”; and `COc1cc(/C=C/c2ccccc2)oc(=O)c1`, with “inactive”.
For `Oc1ccc(CCNCCCCCCNCCc2ccccc2)cc1O`, the Potency entry was “inactive”.
Turning to `CCOc1ccc(NC(C)=O)cc1N`, the Potency entry was “inactive”.
Same read-out and setting: the entry for `O=C(c1ccccc1)c1ccccc1` is “inactive”.
Still for that read-out and setting: then `CC(C)Nc1ccc(NC(C)C)c2c1C(=O)c1ccccc1C2=O`, with “inactive”.
`O=C(O)CN(CCN(CC(=O)O)CC(=O)O)CC(=O)O`: the activity, negative = inhibition is 37.7% [at 2.17 µM].
Take `CC(C)(C)CC(C)(C)c1ccc(O)c(Cc2ccc(Cl)cc2Cl)c1`: the Potency entry was “inactive”.
The same measure, in the same setting: the entry for `CC(C)O.CC(C)O.CCOC(=O)/C=C(\C)O.CCOC(=O)/C=C(\C)O.[Ti]` is “inactive”.
Still for that read-out and setting: then `CC(C)c1ccccc1C(C)C`, with “inactive”; and `O=P(c1ccccc1)(c1ccccc1)c1ccccc1`, with “inactive”.
For the compound `NNC(=O)CP(=O)(c1ccccc1)c1ccccc1`, the Potency result was “inactive”.
Turning to `CCCCCCCCCCCCCCCCCCCl`, the activity, negative = inhibition is 10% [at 5.58 µM].
As to `Cc1ccc(C(C)OC(=O)C2(C)CCC(C(=O)O)C2(C)C)cc1` (stereo not given), the Potency entry was “inactive”.
